# Experimental data from PubChem BioAssay (NCATS).
# Results filed as inconclusive are left out. Entries that show only a call come without a potency. Calls of active or inactive are those of the source. Calls come from the whole dose curve; as a rule, active = well fitted inhibition curve with a large enough effect; inconclusive = small, poorly fitted or top-dose-only effect; inactive = no such curve, though single readings can be large or run the other way.
# Target: Retinaldehyde dehydrogenase 3 (Homo sapiens) (UniProt P47895)
# Experiment: qHTS for Inhibitors of the Aldehyde Dehydrogenase Family (ALDH1A3) Primary screen (AID 2061315)
# Conditions: ALDH inhibition qHTS; series mostly up to 56 µM
row,SMILES,Potency
1,O=S1(=O)N=C(Oc2ccccc2-c2ccccc2)c2ccccc21,inactive
2,N#Cc1ncc(C(=O)OCC(=O)NC2C3CC4CC(C3)CC2C4)cn1 (stereo not given),inactive
3,O=C(O)CCCCCNC(=O)CSc1nnc(-c2ccc([S+](=O)([O-])N3CCCC3)cc2)n1-c1ccccc1,inactive
4,Cc1cnc(-c2ccccc2C(C)C)nc1NCc1ccc(-c2ccc(F)nc2)cc1,inactive
5,COC(=O)C1CCN(C(=O)c2ccc3c(c2)ncn3-c2cccc(C)c2)CC1,inactive
6,COc1ccc(NS(=O)(=O)c2ccc(C)cc2)c(C(=O)Nc2nc(-c3ccccc3)cs2)c1,inactive
7,COc1ccc(C2NC(=O)c3ccccc3N2)cc1COc1c(C)cc(NC(C)=O)cc1C (stereo not given),inactive
8,CC(C)(C)OC(=O)N1CCN(c2ccc(NCc3ccc(-c4ccc(C#N)cc4)nc3)cc2)CC1,inactive
9,c1nc(NCC2CCCCO2)c2cc(-c3ccc4c(c3)OCO4)ccc2n1 (stereo not given),inactive
10,COc1ccc(CCc2nc3c(C)c(-c4c(C)noc4C)c(C)cc3n2CCN2CCOCC2)cc1,inactive
11,O=C(/C=C/c1cccs1)Nc1cccc([S+](=O)([O-])Nc2ccccc2F)c1,inactive
12,COc1cccc(C2c3c(ncn(-c4ccccc4SC)c3=N)Oc3ccc4ccccc4c32)c1 (stereo not given),inactive
13,CC(C)Oc1cccc(-c2csc(N3CCC(C(N)=O)CC3)n2)c1,inactive
14,O=C(Cc1ccc(Cl)c(Cl)c1)Nc1ccc([S+](=O)([O-])Nc2ccc([N+](=O)[O-])cc2)cc1,inactive
15,C[C@@H]1CC[C@]2(C)C(C[C@@H](O)[C@H](O)[C@]23CO3)[C@@]1(C)CCc1ccoc1 (stereo not given in full),inactive
16,CC(=O)N1CCCc2cc(S(=O)(=O)Nc3ccc(C)c(C)c3)ccc21,inactive
17,Cc1cc(-c2nnc3n2CCCCC3)c(C)n1-c1ccc([N+](=O)[O-])cc1,inactive
18,C=C(C)C(=O)OC1[C@@H]2C(=C)C(=O)O[C@@H]2C[C@@H](C)[C@@H]2C=CC(=O)[C@@]12C (stereo not given in full),inactive
19,CCOC(=O)C1CCN(C(=O)CNC(=O)Nc2ccccc2Cl)CC1,inactive

row,SMILES,Potency
1,Cc1c(C(=O)OCC2CC2)[nH]c2c1C(=O)CC(c1ccco1)C2 (stereo not given),inactive
2,Cc1ccc(NS(=O)(=O)c2ccc3c(c2)C(Cl)(Cl)C(=O)N3)cc1C,inactive
3,COc1nccc(-c2nc(Nc3ccc(F)c(F)c3)c3ccccc3n2)c1OC,inactive
4,COc1cccc(C2c3c(ncn(-c4cccc(OC)c4)c3=N)Oc3ccc4ccccc4c32)c1 (stereo not given),inactive
5,Cc1ccc(-c2ccc(=O)n(CC(=O)NCCc3ncc[nH]3)n2)cc1,inactive
6,Cc1c(Br)cc(F)c([S+](=O)([O-])N2CCN([S+](=O)([O-])c3ccc4c(c3)OCCO4)CC2)c1F,inactive
7,O=C(Nc1ccc([S+](=O)([O-])Nc2nccs2)cc1)c1ncn[nH]1,inactive
8,N#Cc1c(-c2cccc([N+](=O)[O-])c2)no[n+]1[O-],inactive
9,Cc1ccc(NS(=O)(=O)c2cc3c(cc2N[C@@H](C)CO)NC(=O)CC3)cc1Cl,inactive
10,COC(=O)c1ccc(O)c2ncc(-c3ccc(C(=O)NCCCN(C)C)cc3)cc12,inactive
11,CN1CCCC1CCNc1ncnc2ccc(-c3ccc4c(c3)OCO4)cc12 (stereo not given),inactive
12,O=C1c2ccccc2NC(c2ccc(-c3ccc(C(F)(F)F)cc3)o2)N1O (stereo not given),inactive
13,CC(C)CC(=O)O[C@@H]1OC=C(CO[C@@H]2O[C@H](CO[C@@H]3O[C@H](CO)[C@@H](O)[C@H](O)[C@H]3O)[C@@H](O)[C@H](O)[C@H]2O)[C@H]2C[C@H](O)[C@@H](CO)[C@@H]12,inactive
14,Cc1csc(CNc2ncnc3ccc(-c4cccc(Cl)c4)cc23)c1,inactive
15,CC(=O)Nc1ncc(S(=O)(=O)Nc2cnccc2C(=O)Nc2nc(-c3ccccc3)cs2)s1,inactive
16,CCCn1c(-c2ccc(F)cc2)nc2c(NCCN3CCCC3)nc(C)nc21,inactive
17,O=C1CCCC2=C1C(c1ccccc1)N=C(Nc1nc3ccccc3o1)N2 (stereo not given),inactive
18,Cc1c(P(=S)(c2ccccc2)c2ccccc2)[n+]2ccccc2n1CCCCCc1ccccc1,inactive

# Target: Aldehyde dehydrogenase 1A1 (Homo sapiens) (UniProt P00352)
# Experiment: qHTS for Inhibitors of the Aldehyde Dehydrogenase Family (ALDH1A1) Confirmatory screens (AID 2061316); note: nearly all actives have a fitted effect of over 65% in size; note: potency is the fitted concentration of half-maximal effect
# Conditions: ALDH inhibition qHTS; series mostly up to 47.3 µM
row,SMILES,Potency
1,CC(C)(C)OC(=O)N1CCN(c2ccc(NCc3ccc(-c4ccc(C#N)cc4)nc3)cc2)CC1,15.9 µM (active)
2,c1nc(NCC2CCCCO2)c2cc(-c3ccc4c(c3)OCO4)ccc2n1 (stereo not given),12.7 µM (active)
3,Cc1cc(-c2nnc3n2CCCCC3)c(C)n1-c1ccc([N+](=O)[O-])cc1,10.1 µM (active)
4,CN1CCN(c2cccc(Nc3nn4c(=O)c5ccc(N(C)C)cc5nc4s3)c2)CC1,11.3 µM (active)
5,Cc1c(C(=O)OCC2CC2)[nH]c2c1C(=O)CC(c1ccco1)C2 (stereo not given),1.59 µM (active)
6,Cc1ccc(NS(=O)(=O)c2ccc3c(c2)C(Cl)(Cl)C(=O)N3)cc1C,7.12 µM (active)
7,COc1ccc(S(=O)(=O)Nc2cc(OC)cc3cccnc23)cc1,inactive
8,c1ccc(CNc2ccc(N3CCOCC3)cc2)cc1,7.98 µM (active)
9,N#Cc1c(-c2cccc([N+](=O)[O-])c2)no[n+]1[O-],12.7 µM (active)
10,Cc1ccc(NS(=O)(=O)c2cc3c(cc2N[C@@H](C)CO)NC(=O)CC3)cc1Cl,inactive
11,O=C1c2ccccc2NC(c2ccc(-c3ccc(C(F)(F)F)cc3)o2)N1O (stereo not given),7.12 µM (active)
12,CC(=O)Nc1ncc(S(=O)(=O)Nc2cnccc2C(=O)Nc2nc(-c3ccccc3)cs2)s1,20.1 µM (active)
13,O=C1CCCC2=C1C(c1ccccc1)N=C(Nc1nc3ccccc3o1)N2 (stereo not given),inactive
